Five compounds from PubChem BioAssay can be followed below.

The nature of experiment [1]: blockers of polyQ-driven CASP3 activation – cell-based (AID 1583). The following applies: polyglutamine-induced caspase-3 activation, cell assay; stronger effect = higher value;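 tested at 10 µM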.
Experiment [2] in a line: yeast 75Q aggregation reduction – 75Q-TubU reporter (AID 1593). The settings on record: Yeast 75Q polyglutamine aggregation reporter.
Experiment [3] in a line: restoration of touch response, mutant HTT neurons – whole organism, C. elegans mechanosensory neurons, N-terminal huntingtin (AID 1599). The settings on record: C. elegans polyQ-huntingtin mechanosensory neurons, stronger effect = higher value.
Experiment [4] can be described thus: blockers of cytochrome c efflux from mitochondria – biochemical, purified mitochondria (AID 1603).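 Also: mouse liver mitochondria challenged with calcium chloride; signal normalized to the plate average as 100%.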 The settings on record: stronger effect = lower value.
The nature of experiment [5]: polyglutamine aggregate formation blockers (AID 1604). The following applies: polyglutamine-induced protein aggregation inhibition assay; stronger effect = higher value; tested at 2.5 µM.
Experiment [6] is described as follows: glutamate transport activators, MN-1 cells, MN-1 cell line (AID 1612).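 Also: tested at 1 µM final; 0% = mean of DMSO vehicle wells on each plate; positive means more glutamate uptake than control and negative means less.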 The following applies: MN-1 motor neuron cells, stronger effect = higher value.
Experiment [7] can be described thus: 75Q-TubH aggregate inhibition, S. cerevisiae, yeast (AID 1616). The following applies: S. cerevisiae 75Q-TubH polyglutamine aggregation suppression; stronger effect = higher value.
Experiment [8] is described as follows: compounds altering viability of human ES cells (AID 493140).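 Also: cells exposed to compounds for four days before counting.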 The settings on record: human embryonic stem cell survival screen; stronger effect = higher value.
A short description of experiment [9]: signal quenchers or enhancers, Cy5 substrate/SSB – biochemical, NIH Clinical Collection, E. coli SSB, artefact control for HCV NS3 helicase inhibitor project (AID 743268). The settings on record: Cy5-oligo bound E. coli SSB, fluorescence interference.
Experiment [10] concerns Hepatitis C virus NS3 helicase. Briefly: blockers of NS3h binding to DNA – biochemical, fluorescence polarization, NIH Clinical Collection, primary screen (AID 743270). The settings on record: NS3 helicase binding to Cy5-dT15 DNA, stronger effect = higher value, concentration not given here. For orientation: Polarisation of emitted light reports the rotation of a fluorescent probe.
The target in experiment [11] is Single-stranded DNA-binding protein (Escherichia coli (strain K12)) (UniProt P0AGE0). Briefly: SSB-ssDNA binding inhibitors – biochemical, fluorescence polarization, NIH Clinical Collection, counter-screen for HCV NS3 helicase inhibitor project (AID 743271; in the data active = inhibition above about 28%). The following applies: E. coli SSB-DNA binding, stronger effect = higher value, concentration not given here.
Experiment [12] in a line: compounds distorting NS3 helicase fluorescence signal – biochemical, NIH Clinical Collection, artefact control for HCV NS3 helicase inhibitor project (AID 743272).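 Also: HCV NS3 helicase with a Cy5 labelled single stranded DNA probe.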 The settings on record: fluorescence interference counterscreen, HCV NS3 helicase assay; stronger effect = lower value. In general terms: The purpose of a counterscreen is to sort out artefacts and off-target activity.
Experiment [13] in a line: modulation of C. elegans fzo-1 (AID 1259413).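 Also: fzo-1 mutant C. elegans worms in liquid wells.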 The settings on record: C. elegans fzo-1 modulator screen, mean read-out; stronger effect = higher value.
Experiment [14] addresses Mitogen-activated protein kinase 7 (Homo sapiens) (UniProt Q13164). Briefly: Gal4-ERK5 driven luciferase induction – cell-based, HTS, primary screen (AID 1508626;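 active = luciferase signal above three times the same-plate solvent-only control wells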;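 also: luciferase driven by Gal4-ERK5 fusion binding five Gal4 sites before minimal TATA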). The following applies: HeLa Gal4-ERK5 transactivation, 18 h, at 5 µM, stronger effect = higher value.
Experiment [15] is described as follows: galactose survival enhancers in mitochondrial complex I cybrids – cell-based, galactose medium, ATP luminescence, primary screen (AID 1645843;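 active = z-score of at least 1.8 in each of two replicates, scored against plate mean and spread of sample wells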;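 also: positive z means more ATP and so rescue of galactose-driven cybrid death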). The following applies: complex I mutant cybrid cells, 72 h, stronger effect = higher value.
Experiment [16] relates to R275C/beta1. Briefly: BK channel mutant inhibitors and activators – cell-based, U2OS BacMam, thallium flux, beta subunits, selectivity assay, profiling panel (AID 1259406;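 active = thallium flux through the channel raised or lowered by more than 3 SD from vehicle-only wells, actives on both sides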;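 also: initial slope of Thallos dye fluorescence rise after thallium is added; log ratio against the mean of 0.3% DMSO vehicle wells on the same plate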). The following applies: U2OS BacMam BK variants, at 30 µM.
Experiment [17] deals with R275C/beta2Delta. The description is as above. The following applies: U2OS BacMam BK variants, at 30 µM.
Experiment [18] relates to R275C/beta4. Described as above. The following applies: U2OS BacMam BK variants, at 30 µM.
Experiment [19] deals with R275C/Slo1WT/beta2. Described as above. The following applies: U2OS BacMam BK variants, at 30 µM.

What is called inhibition is the change of the read-out against control, counted positive when it falls.

Values joined by “and” are separate entries in the source; they are usually repeats but may differ in a detail not shown here. Identical values can stand only once. For some assays here: Potency and affinity values are given separately. Active and inactive are the calls of the source. Unless noted, no rule for the calls is given here.

Sequence of Mitogen-activated protein kinase 7 (Homo sapiens) (Q13164 whole entry, looked up, the tested form may be a part): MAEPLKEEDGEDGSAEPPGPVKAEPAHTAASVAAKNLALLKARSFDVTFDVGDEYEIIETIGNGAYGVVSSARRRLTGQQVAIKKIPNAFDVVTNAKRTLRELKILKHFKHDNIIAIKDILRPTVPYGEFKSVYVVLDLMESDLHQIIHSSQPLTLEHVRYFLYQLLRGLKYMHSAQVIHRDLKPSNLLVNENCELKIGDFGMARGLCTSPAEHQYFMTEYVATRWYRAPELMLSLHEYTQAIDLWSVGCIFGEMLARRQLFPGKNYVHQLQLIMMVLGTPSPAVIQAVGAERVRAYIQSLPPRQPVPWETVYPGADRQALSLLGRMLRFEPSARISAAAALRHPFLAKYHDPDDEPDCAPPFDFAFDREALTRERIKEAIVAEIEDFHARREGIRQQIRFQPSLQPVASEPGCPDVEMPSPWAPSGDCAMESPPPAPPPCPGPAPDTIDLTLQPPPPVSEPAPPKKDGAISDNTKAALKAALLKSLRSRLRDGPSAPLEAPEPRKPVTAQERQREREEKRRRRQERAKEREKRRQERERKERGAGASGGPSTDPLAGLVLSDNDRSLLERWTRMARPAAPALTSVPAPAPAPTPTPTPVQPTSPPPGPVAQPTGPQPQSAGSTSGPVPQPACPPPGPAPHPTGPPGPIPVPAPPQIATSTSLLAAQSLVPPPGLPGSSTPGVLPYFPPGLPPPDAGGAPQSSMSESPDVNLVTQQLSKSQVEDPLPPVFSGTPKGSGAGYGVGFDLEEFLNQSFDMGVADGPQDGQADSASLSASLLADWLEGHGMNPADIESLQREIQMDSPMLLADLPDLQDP

As for `O=C(C1CCCCC1)N1CC(=O)N2CCc3ccccc3C2C1` (stereo unspecified), the inhibition is 2.42% in experiment [1], -5.91% (inactive) in experiment [10] and -2% (inactive) in experiment [11]. This compound showed a score in experiment [2] of 0.82. The compound also displayed a rescue above control in experiment [3] of -8.41. For the same compound, the cytochrome c release ratio in experiment [4] was 0.99. The inhibition of aggregation in [5] was found to be 65.4%. Besides, the glutamate uptake change in [6] was determined as 7.89%. In experiment [7], this compound returned an aggregation suppression score of 0.607. The survival in experiment [8] was 12.2 (inactive). The fluorescence ratio in experiment [9] and in experiment [12] was 0.91 (inactive) throughout. Further, the mean signal in [13] was 236 (inactive). The luciferase signal in experiment [14] is 32 AU (inactive). In experiment [15], the z-score was 1.16 (inactive) and -1.2 (inactive) and 1.07 (inactive). Moreover, the log fold change Tl+ flux in [16] is 0.0419 (inactive); in [17] it was -0.0208 (inactive); in experiment [18], 0.0526 (inactive); in [19], 0.0259 (inactive).

Consider `CCc1cc(C(N)=S)ccn1`, for which the inhibition was 13.5% in experiment [1], -4.09% (inactive) in [10] and -4.29% (inactive) in experiment [11]. In addition, in [2], the score stood at 1.02. In [3], this compound came in with a rescue above control of -3.77. Also, the cytochrome c release ratio in experiment [4] amounted to 1.06. In experiment [5], the inhibition of aggregation came to 78.8%. The glutamate uptake change in [6] came to 15.8%. The compound further returned an aggregation suppression score in experiment [7] of 1.09. In addition, in experiment [8], the survival is 9.25 (inactive). In addition, the fluorescence ratio in [9] was 1.03 (inactive); in experiment [12] it was 1.01 (inactive). In addition, the mean signal in [13] is 267 (inactive). The luciferase signal in experiment [14] was 40 AU (inactive). The z-score in experiment [15] was 0.725 (inactive). Moreover, the log fold change Tl+ flux was -0.00453 (inactive) in [16], -0.00222 (inactive) in experiment [17], 0.0412 (inactive) in experiment [18] and 0.00968 (inactive) in [19].

Regarding `O=C(O)c1cc(=O)c2c(OCC(O)COc3cccc4oc(C(=O)O)cc(=O)c34)cccc2o1`, the inhibition in [1] was -4.9%; in [10], -2.27% (inactive); in experiment [11], 3.34% (inactive). Also, the score in [2] came out at 1.69. The same compound yielded a rescue above control in experiment [3] of 9.88. The cytochrome c release ratio in experiment [4] worked out at 0.89. The inhibition of aggregation in [5] was 65.5%. In addition, the glutamate uptake change in experiment [6] is -4.58%. The compound also displayed an aggregation suppression score in experiment [7] of 1.35. The survival in experiment [8] was 1.67 (inactive). For the same compound, the results for the fluorescence ratio in experiment [9] and in [12] were 1.02 (inactive) and 1.03 (inactive), respectively. In experiment [13], the mean signal was 249 (inactive). The luciferase signal in experiment [14] was 72 AU (inactive). Also, the z-score in [15] is 0.69 (inactive) and 0.68 (inactive). Also, the log fold change Tl+ flux is -0.0241 (inactive) in [16], -0.0325 (inactive) in experiment [17], -0.125 (inactive) in experiment [18] and 0.015 (inactive) in experiment [19].

As for `CCN(Cc1ccncc1)C(=O)C(CO)c1ccccc1` (stereo unspecified), the inhibition in experiment [1] was 24.2%; in [10], -2.27% (inactive); in experiment [11] it was -5.05% (inactive). Also, the score in [2] was found to be 1.22. The compound further came in with a rescue above control in [3] of -3.59. Moreover, the cytochrome c release ratio in [4] was 1.14. In addition, in experiment [5], the inhibition of aggregation amounted to 87%. Further, the glutamate uptake change in [6] was -2.09%. The compound further came in with an aggregation suppression score in [7] of 1.36. For the same compound, the survival in experiment [8] was 16.4 (inactive). Moreover, the results for the fluorescence ratio in experiment [9] and in experiment [12] were 1.06 (inactive) and 1.03 (inactive), respectively. In [13], the mean signal was 244 (inactive). Also, the luciferase signal in [14] is 108 AU (inactive). Besides, the log fold change Tl+ flux in experiment [16] is 0.0151 (inactive); in [17] it was 0.0198 (inactive); in experiment [18], 0.0153 (inactive); in [19] it was 0.0191 (inactive).

In the case of `CCCc1nc2c(C)cc(-c3nc4ccccc4n3C)cc2n1Cc1ccc(-c2ccccc2C(=O)O)cc1`, the fluorescence ratio is 1.02 (inactive) in experiment [9] and 1.04 (inactive) in experiment [12]. In addition, the values for the inhibition in experiment [10] and in experiment [11] were 17% (active) and 16.8% (inactive), respectively. The mean signal in experiment [13] is 236 (inactive). Also, in experiment [14], the luciferase signal is 96 AU (inactive). Besides, the z-score in experiment [15] is 1.57 (inactive) and -0.14 (inactive). Besides, the log fold change Tl+ flux is -0.0256 (inactive) in experiment [16], -0.00129 (inactive) in [17], 0.033 (inactive) in experiment [18] and 0.0168 (inactive) in [19].
